In the supplement of paper PMC10981050:
“And” between values parts separate entries of the source, which are not always exact repeats. Equal values may be shown once. Where a name gives a salt, the structure may show the parent alone.

Assays:
Assay in all cases: cell viability relative to vehicle control; higher = less cytotoxic
Details in all cases: 10 µM
K562 = tested on: K562
Method in brief: (§1)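 After removal of identity-inconsistent compounds, the Selleck bioactive, kinase and epigenetic probe libraries were screened on CRISPR-edited mutant clones and isogenic wild-type clones of four leukaemia lines. Plates were 384-well, each well holding 2000 cells in 50 µL medium and receiving a single 10 µM acoustically dispensed dose. CellTiter-Glo luminescence was read 48 h later, after the supernatant was taken off. Genedata Screener was used to express viability as percent of the on-plate vehicle control.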

MARIMO = tested on: MARIMO
Method in brief: as §1

MOLM14 = tested on: MOLM14
Method in brief: as §1

OCI-AML2 = tested on: OCI-AML2
Method in brief: as §1

Row | SMILES | cell viability (K562; SRSF2 genotype: SRSF2 P95H/wt) | cell viability (K562; SRSF2 genotype: SRSF2 wt/wt) [%] | cell viability (MARIMO; SRSF2 genotype: SRSF2 P95H/wt) [%] | cell viability (MARIMO; SRSF2 genotype: SRSF2 wt/wt) [%] | cell viability (MOLM14; SRSF2 genotype: SRSF2 P95H/wt) [%] | cell viability (MOLM14; SRSF2 genotype: SRSF2 wt/wt) [%] | cell viability (OCI-AML2; SRSF2 genotype: P95H/wt) [%] | cell viability (OCI-AML2; SRSF2 genotype: wt/wt) [%]
1 | CC(C)CCCC(C)CCCC(C)CCCCC(C)CCCC(C)CCCC(C)C (stereo not drawn) [Squalane] | 109% and 97% | 108 | 105 | 106 | 103 | 108 | 103 | 100
2 | CC(C)=CCC[C@](C)(O[C@@H]1O[C@H](CO)[C@@H](O)[C@H](O)[C@H]1O)[C@H]1CC[C@]2(C)[C@@H]1[C@H](O)C[C@@H]1[C@@]3(C)CC[C@H](O)C(C)(C)[C@@H]3CC[C@]12C [Ginsenoside CK] | 82.7% and 78.2% | 77 | 92.6 | 104 | 77.2 | 95 | 65.3 | 76.4
3 | COC(=O)N1CCN(Cc2cccc(NC(=O)Nc3ccc(C)nc3)c2F)CC1 | 89.4% and 89.7% | 96.5 | 91.9 | 94.2 | 100 | 99.9 | 88.4 | 87.2
4 | C=C(C)[C@@H]1CCC2=CC(=O)C[C@@H](C)[C@]2(C)C1 [Nootkatone] | 104% and 105% | 107 | 100 | 95.4 | 105 | 103 | 107 | 103
5 | COc1ccc(-c2oc3c(CC=C(C)C)c(O[C@@H]4O[C@H](CO)[C@@H](O)[C@H](O)[C@H]4O)cc(O)c3c(=O)c2O[C@@H]2O[C@@H](C)[C@H](O)[C@@H](O)[C@H]2O[C@@H]2O[C@@H](C)[C@H](O)[C@@H](O)[C@H]2O)cc1 [Epmedin C] | 104% and 108% | 106 | 100 | 103 | 107 | 105 | 103 | 107
6 | O=[N+]([O-])c1cn2c(n1)OC[C@@H](OCc1ccc(OC(F)(F)F)cc1)C2 | 94.3% and 98.1% | 91.8 | 92.7 | 101 | 97.8 | 97.5 | 98.9 | 99.5
7 | Cc1nnc(SCC2=C(C(=O)O)N3C(=O)[C@@H](NC(=O)Cn4cc(Cl)c(=O)c(Cl)c4)[C@H]3SC2)s1 [Cefazedone] | 102% and 107% | 108 | 106 | 111 | 106 | 106 | 121 | 102
8 | Cc1nc2cccc(N)c2c(=O)n1C1CCC(=O)NC1=O (stereo not drawn) [Avadomide(CC-122)] | 108% and 111% | 111 | 102 | 92.7 | 99.2 | 98.2 | 159 | 169
9 | CC(/C=C/C=C(\C)C(=O)O[C@@H]1O[C@H](CO[C@@H]2O[C@H](CO)[C@@H](O)[C@H](O)[C@H]2O)[C@@H](O)[C@H](O)[C@H]1O)=C\C=C\C=C(C)\C=C\C=C(/C)C(=O)O[C@@H]1O[C@H](CO[C@@H]2O[C@H](CO)[C@@H](O)[C@H](O)[C@H]2O)[C@@H](O)[C@H](O)[C@H]1O [Crocin] | 101% and 100% | 99.8 | 95.6 | 100 | 95.2 | 102 | 107 | 102
10 | COc1ccc(C(NC(=O)c2cnc(-c3cccnn3)[nH]c2=O)c2ccc(OC)cc2)cc1 | 115% and 108% | 111 | 99 | 99.6 | 104 | 104 | 106 | 113
11 | N=C(N)NC(=N)NCCc1ccccc1 [Phenformin hydrochloride] | 84.6% and 93.3% | 91.7 | 93.2 | 98.2 | 101 | 94.9 | 86 | 89.3
12 | CC(=O)c1ccccc1 [Acetophenone] | 98.7% and 89.7% | 91.4 | 84.5 | 91.5 | 90.6 | 91.1 | 85.3 | 83.6
13 | O=c1c2ccccc2nc2n1CCc1c-2[nH]c2ccccc12 [Rutaecarpine (Rutecarpine)] | 103% | 103 | 98.5 | 106 | 101 | 103 | 95.5 | 104
14 | O=C(/C=C/c1ccc2ccccc2n1)c1ccncc1 | 6.76% and 0.53% | 0.42 | 0.28 | 0.4 | 0.4 | 0.45 | 0.31 | 0.36
15 | CN(C)CCc1c[nH]c2ccc(CS(=O)(=O)N3CCCC3)cc12 [Almotriptan malate (Axert)] | 101% and 87% | 91 | 84.3 | 101 | 96.9 | 95.9 | 99.2 | 87.6
16 | O=C(O)C1=CO[C@@H](O[C@@H]2O[C@H](CO)[C@@H](O)[C@H](O)[C@H]2O)[C@@H]2C(CO)=CC[C@H]12 [Geniposidic acid] | 105% and 91.2% | 93.8 | 89.8 | 105 | 92.5 | 91.6 | 90.8 | 107
17 | Cn1nnnc1SCC1=C(C(=O)O)N2C(=O)[C@@H](NC(=O)[C@H](OC=O)c3ccccc3)[C@H]2SC1 [S3638 Cefamandole (nafate).cdx] | 103% and 97.5% | 102 | 97.5 | 103 | 99.4 | 104 | 97.7 | 97.6
18 | CN(CC(=O)N(Cc1ccc(C2CCCCC2)cc1)c1ccc(C(=O)NO)cc1)S(=O)(=O)c1c(F)c(F)c(F)c(F)c1F | 0.47% and 0.41% | 0.42 | 0.5 | 0.67 | 0.26 | 0.33 | 0.18 | 0.24
19 | COc1c(O)cc2c(c1O)C(=O)c1c(cc(C)c(O)c1OC)C2=O [Aurantio-obtusin] | 87% and 81.9% | 79.3 | 84.5 | 84.3 | 84.5 | 88.9 | 97.9 | 91.5
20 | CCCNC(=O)Nc1ccc(Oc2ncnc3cc(OC)c(OC)cc23)cc1Cl | 99.4% and 106% | 99.8 | 108 | 113 | 92 | 105 | 99.5 | 101
21 | CCc1cc(Nc2nc(-c3ccc(-n4cnc(C)c4)c(F)c3)cs2)c(C)cc1C | 96% and 99.5% | 91.5 | 93.8 | 101 | 96.6 | 93.9 | 94.2 | 91.9
